Measurements published in PubChem BioAssay AID1159606 (Sanford-Burnham Center for Chemical Genomics, 2016).
The campaign covered roughly 360,000 compounds. About 7,300 (2%) were called active. This is one part of a sample in which actives are shown more often than they occur. A number with no mark means an inactive call. No stated cut-off is given here; in the data, active means inhibition above about 50%; inactive means the rest.

Assay: blockers of TWEAK-induced Fn14 reporter activity – luciferase reporter cells, uHTS, primary screen (AID 1159606)
Conditions: TWEAK-stimulated Fn14 reporter cells, luciferase luminescence, 8 h; at 10 µM; active compounds read high

Row | SMILES | inhibition
1 | O=C(O)c1ccc2c(c1)C(=O)N(c1ccc(/C=C/C(=O)c3ccccc3)cc1)C2=O | 75.5% (active)
2 | FC(F)(F)c1ccc2nnc(-c3c(Cl)cccc3Cl)n2c1 | 0.93%
3 | CN(C)c1cccc(NC(=O)c2ccc(-c3ccc(F)c(F)c3)c3ccoc23)c1 | -36.6%
4 | Cc1cc(Cl)c(S(=O)(=O)NCC2CCCO2)cc1OCC(N)=O (stereo not given) | 3.22%
5 | CCc1ccc2c(c1)C1(NN=C(c3ccccc3)S1)C(=O)N2 (stereo not given) | 87.5% (active)
6 | CCN(CC)CCn1cnc2c1c(=O)n(CCOC(=O)c1cc(OC)c(OC)c(OC)c1)c(=O)n2C | -2.5%
7 | O=C(COc1ccc(S(=O)(=O)NCCc2ccccc2)cc1)N1CCCC1 | 11.6%
8 | COc1cc(N2C(=O)CC3(CCCC3)CC2=O)cc(OC)c1OC | 15.3%
9 | Cc1cc(N/C=C\C(=O)c2ccc(Cl)c(Cl)c2)no1 | -21%
10 | CN(/C(=N/S(=O)(=O)c1cccs1)c1ccccc1)c1ccc(O)cc1 | 7.69%
11 | COc1ccc(OC)c(C(=O)c2coc3ccc(O)c(CN4CCOCC4)c23)c1 | 28.4%
12 | C#CCNc1ccc(C(=O)OCC)cc1 | -3.49%
13 | COc1ccc(S(=O)(=O)Nc2ccc3oc(C)c(C(C)=O)c3c2)cc1 | 54.4% (active)
14 | Cc1ccc(NNC(=O)C2CCC2)cc1C | -5.21%
15 | O=C(COc1ccccc1)N1CCN=C1SCc1cccc(F)c1 | -2.31%
16 | Cc1nc(SCC(=O)c2ccccc2)c([N+](=O)[O-])[nH]1 | 9.51%
17 | CCCc1cc(=O)oc2c(C)c(OC(C)C(=O)NCC(O)c3ccccc3)ccc12 (stereo not given) | -28.2%
18 | Cc1ccc(-c2cnc(C(O)c3cc(Cl)cc(Cl)c3)[nH]2)cc1 (stereo not given) | -5.74%
19 | O=S(=O)([N-]c1nc2ccccc2nc1-[n+]1ccc(Cc2ccccc2)cc1)c1ccc(Br)s1 | 101% (active)
20 | CC1(C)C2CC[C@]3(C)C(CC=C4[C@@H]5C[C@@](C)(CO)CC[C@]5(C(=O)O)CC[C@]43C)[C@@]2(C)CC[C@@H]1O (stereo not given in full) | -12.1%
21 | CC(=O)Nc1cccc(C(=O)OCC(=O)c2ccc3c(c2)OCO3)c1 | 81.9% (active)
22 | CC(=O)C12CC(C)=C(C)CC1CC1C3CCC4=CC(=O)CCC4(C)C3CCC12C (stereo not given) | -12.9%
23 | COc1ccc(NC(=S)NC2CCS(=O)(=O)C2)cc1 (stereo not given) | -0.47%
24 | CCOc1cc(/C=N/NC(=O)OC)ccc1OCCSc1ccc(Cl)cc1 | 10.4%
25 | O=C(NCc1ccccc1)C1c2ccccc2OCC(=O)N1C1CC1 (stereo not given) | 4.34%
26 | CS(=O)(=O)Nc1cccc(-c2cn3ccccc3n2)c1 | -6.02%
27 | CCOC(=O)CN(C)S(=O)(=O)c1ccc(-c2cc(C(=O)OC)sc2C(F)(F)F)cc1 | 0.95%
28 | CC(=O)c1ccc(OCC(=O)N(C)C2CCS(=O)(=O)C2)cc1 (stereo not given) | 0.02%

Row | SMILES | inhibition
29 | COc1ccc(COC[C@H](CC(C)C)N2CCN(C(=O)c3cccc(C(F)(F)F)c3)CCC2=O)cc1 | 0.93%
30 | O=C1CC(c2ccccc2)C(c2ccccc2)=NN1 (stereo not given) | -8.4%
31 | O=C(NC1CCN(S(=O)(=O)c2ccc(F)cc2)CC1)c1ccccc1 | -13.3%
32 | Cc1ccccc1NC(=S)NC(=O)Cc1ccc(Cl)cc1 | 9.93%
33 | O=[N+]([O-])c1ccc(S(=O)(=O)Nc2cccc(-c3ccc(N4CCCC4)nn3)c2)cc1 | -10.7%
34 | CCc1nc2ccc(C(=O)NC3CCN(Cc4ccccc4)CC3)cn2c1N(CC)CCOC | -14.1%
35 | CC(Nc1nc(C(F)(F)F)nc2ccccc12)c1cccs1 (stereo not given) | 60.9% (active)
36 | Cc1noc(C)c1C(=O)N(CC(=O)NC1CCCC1)Cc1ccccc1F | -13.7%
37 | CNC(=O)NCCN1CCCC1=O | -16.3%
38 | CCc1ccccc1OCC(=O)Nc1nnc(C2CC2)s1 | -23.1%
39 | CCCC(CCC(=O)OC)(C(=O)OCC)c1csc(N)n1 (stereo not given) | -16.1%
40 | CC(C)(C)c1ccc(Oc2ccc(N)cc2)cc1 | 99% (active)
41 | Cc1cccc(CS(=O)(=O)c2ncc(Cl)c(C(=O)Nc3ccc(F)cc3)n2)c1 | 77% (active)
42 | CCN1CCC2(CC1)N=C(c1ccc(F)cc1)C(=S)N2C(=O)c1ccc(C)cc1 | 42.7%
43 | C=CCn1c(C)cc(C(=O)CN2C(=O)c3ccccc3C2=O)c1C | 63.3% (active)
44 | COC(=O)c1ccc(NS(=O)(=O)c2cc3c4c(c2)C(C)C(=O)N4CCC3)cc1 (stereo not given) | 9.82%
45 | Cc1cc2nc(-c3ccc(F)cc3)c(Cc3ccsc3)n2c(C)c1Br | 0.39%
46 | Clc1ccc(-n2nnnc2-c2cnc(-c3ccccn3)nc2-c2cccs2)cc1 | 10%
47 | Cc1ccc(-n2c(SCC(=O)N3CCC(C(=O)O)CC3)nc3ccccc3c2=O)cc1C | 58.6% (active)
48 | O=C(CC[C@H]1O[C@@H](n2ccc(=O)[nH]c2=O)[C@H](O)[C@@H]1O)N[C@H](Cc1ccccc1)C(=O)NCc1ccco1 | 10.1%
49 | Cc1ccc(N2C(=O)CN=C2Nc2nc(C)cc(C)n2)cc1 | 4.62%
50 | NC(=O)Nc1ccccc1C(=O)NCCc1ccccc1 | 11.8%
51 | Cc1ccc(Sc2ccc(NC(=O)c3ccc(F)cc3)cc2C#N)cc1 | -7.53%
52 | Cc1cccc(NC(=O)CCN2CC(C)CC(C)C2)c1 (stereo not given) | -9.11%
53 | Cc1ccc(C)c(NC(=O)CSc2nc3c(oc4ccccc43)c(=O)n2-c2ccccc2)c1 | 25.1%
54 | CC(C)c1ccc(/C=C2\NC(=O)NC2=O)cc1 | 18.4%
55 | O=C(Nc1cccc(NC(=O)N2CCN(c3ccccc3)CC2)c1)N1CCN(c2ccccc2)CC1 | 86.3% (active)
